Consider 49 compounds from PubChem BioAssay AID1851 (National Center for Advancing Translational Sciences (NCATS), 2009).

Hit rate of the full screen: of about 16,000 compounds, about 4,000 (25%) were called active. Another 26% or so got no clear call; they are omitted. Calls come from the whole dose curve; as a rule, active = well fitted curve in the direction sought with a large enough effect; inconclusive = small, poorly fitted or top-dose-only effect, or effect the other way; inactive = no such curve, though single readings can be large or run the other way. The list is a sample of the results.

One may read the AC50 as the concentration at which the activity in the assay is half-maximal.
% is set by controls: 0 for no effect and ±100 for the full control effect.

Cytochrome P450 2C9 (Homo sapiens), sequence (P11712 whole entry, looked up): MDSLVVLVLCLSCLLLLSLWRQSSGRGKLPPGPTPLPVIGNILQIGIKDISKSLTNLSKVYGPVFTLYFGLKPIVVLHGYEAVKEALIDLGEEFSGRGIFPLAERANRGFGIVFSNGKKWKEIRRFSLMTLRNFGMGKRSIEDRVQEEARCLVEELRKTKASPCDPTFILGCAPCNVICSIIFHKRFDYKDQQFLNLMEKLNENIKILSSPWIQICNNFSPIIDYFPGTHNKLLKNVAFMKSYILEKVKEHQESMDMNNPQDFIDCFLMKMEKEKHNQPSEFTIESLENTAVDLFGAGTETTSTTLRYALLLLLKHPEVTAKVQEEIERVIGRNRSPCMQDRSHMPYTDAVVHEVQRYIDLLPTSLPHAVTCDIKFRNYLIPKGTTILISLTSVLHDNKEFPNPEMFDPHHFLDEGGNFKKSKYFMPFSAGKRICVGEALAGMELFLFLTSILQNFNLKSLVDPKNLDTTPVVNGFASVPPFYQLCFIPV

This assay has as its target Cytochrome P450 2C9 (Homo sapiens) (UniProt P11712). Nature of the assay: Cytochrome panel assay with activity outcomes. Conditions: recombinant CYP, pro-luciferin dealkylation, luminescence, p450-cyp2c9; series mostly up to 57.1 µM; activity, negative = inhibition: at the top concentration.
Take `CC1=C(C(=O)O)N2C(=O)[C@@H](NC(=O)[C@@H](N)C3=CCC=CC3)[C@@H]2SC1`: the “activity, negative = inhibition” value was 11.2% (inactive).

For the compound `COc1cccc(C(=O)N(C)c2nnc(-c3ccncc3)s2)c1`, the AC50 was 2 µM (active).

Regarding `COCC(=O)N1CCC2(CCCN(c3cccc(-c4ccccc4)c3)C2)CC1`, the AC50 is 25.1 µM (active). As to `Cc1cccc(CSCCNC(=O)c2ccc(N(C)S(=O)(=O)c3ccccc3)cc2)c1`, the AC50 is 0.562 µM (active).

Turning to `N=C(N)c1ccccc1`, the “activity, negative = inhibition” value is -4.84% (inactive). Turning to `CO[C@H]1COC(=O)[C@H](Cc2ccccc2)NC(=O)C/C=C\[C@@H](C)[C@H](OC)COC(=O)C/C=C\[C@@H]1C`, the activity, negative = inhibition is 2.05% [at 11.4 µM] (inactive). With `Cn1nc(-c2ccc(N3CCOCC3)c(NS(=O)(=O)c3ccc(Cl)cc3)c2)c2ccccc2c1=O`, the AC50 was 1 µM (active). With `Cn1c(=O)c2c(nc(N3CCN(c4ccccn4)CC3)n2Cc2ccc(Cl)cc2Cl)n(C)c1=O`, the “activity, negative = inhibition” value is -25.2% (inactive). Consider `C/C(CCN1CCc2nc(-c3ccccc3)c(-c3ccccc3)cc2C1)=N\O[C@@H](C)CN1CCCCc2nc(C)c(C)cc21`, for which the activity, negative = inhibition was 2.2% [at 11.4 µM] (inactive).

`Cc1ccccc1S(=O)(=O)c1c(C)cc(-c2ccccc2)[nH]c1=O`: the AC50 is 22.4 µM (active). On to `CNCC[C@H](Oc1ccccc1OC)c1ccccc1`, for which the AC50 result is “inactive”. In the case of `O=C(O)/C=C\[C@H](O)c1ccc(Cl)cc1`, the “activity, negative = inhibition” value is -12.8% (inactive).

`CC(C)OC(=O)c1cc2c(OC[C@@H](O)CNC(C)(C)C)cccc2[nH]1`: the AC50 entry is “inactive”. On to `CCOC(=O)c1c(NC(=O)CSc2nnnn2C)sc(C)c1C`, for which the AC50 was 22.4 µM (active).

In the case of `C/C(=N\NC(=O)Cc1ccc(Cl)cc1)c1ccccn1`, the AC50 is 14.1 µM (active). As for `C=CCn1c(=O)c2c(nc(Br)n2Cc2ccccc2Cl)n(C)c1=O`, the AC50 was 14.1 µM (active). Same read-out and setting: then `CN1C(=O)/C(=N\OC(=O)c2cccc3ccccc23)c2ccccc21`, with 2.82 µM (active). Same read-out and setting: then `CCc1ccc(N(C(=O)c2csnn2)C(C(=O)NCc2ccccc2)c2ccco2)cc1` (centres undefined), with 14.1 µM (active). As for `Cc1nc2cnc(N(C)C)nc2n(-c2ccccc2)c1=O`, the AC50 entry was “inactive”. In the case of `Cc1cccc(N(C)S(=O)(=O)c2ccc3[nH]c(=O)c(=O)[nH]c3c2)c1`, the AC50 is 4.47 µM (active). In the case of `COc1ccc(NC(=O)NCc2cccn2C)c(OC)c1`, the “activity, negative = inhibition” value was 2.26% (inactive). Still for that read-out and setting: for `Nc1nc(-c2cccs2)cs1` the value was -11.3% (inactive).

Consider `COc1cccc(Cn2c(=O)cnc3cnc(Nc4cccc(OC)c4)nc32)c1`, for which the AC50 was 2 µM (active). For the compound `COc1ccccc1CNc1ncncc1-c1cccc(C#N)c1`, the activity, negative = inhibition was -22.7% [at 2.29 µM] (inactive). Take `Cc1ccccc1-c1cncnc1N1CCN(C)CC1`: the activity, negative = inhibition is 18.6% [at 2.29 µM] (inactive). Still for that read-out and setting: for `CN(C)c1ccc(-c2nccc(NCc3cccs3)n2)cc1` the value was -21.1% [at 2.29 µM] (inactive). `COc1cccc(-c2nnc3n2N=C(C(C)(C)C)CS3)c1`: the AC50 was 17.8 µM (active). `O=C(NCCCN1CCOCC1)c1cc2c(s1)CSC2`: the “activity, negative = inhibition” value was -20.3% (inactive). As for `O=C(Nc1cccc(F)c1)Nc1ccccn1`, the AC50 is 25.1 µM (active). In the case of `O=C(c1cccc(F)c1)N1CCC2(CC1)CN(c1ccc(-c3ccccc3)cc1)C2`, the “activity, negative = inhibition” value was -14% (inactive). Consider `CC(=O)NCCNc1nc(-c2ccccc2C(F)(F)F)nc2ccccc12`, for which the activity, negative = inhibition was 5.47% [at 2.29 µM] (inactive). On to `Cc1ccc(-c2c(C)sc(NC(=O)C3C4CCC(O4)C3C(=O)O)c2C(=O)OC(C)C)cc1` (centres undefined), for which the “activity, negative = inhibition” value is -14.7% (inactive).

On to `Cc1ccc(-n2c(C)cc(/C=C(\C#N)C(=O)NCC3CCCO3)c2C)cc1` (centres undefined), for which the AC50 was 17.8 µM (active). Consider `O=C(CSc1nnc(-c2ccc(Cl)cc2Cl)n1C1CCCCC1)NC1CCS(=O)(=O)C1` (centres undefined), for which the “activity, negative = inhibition” value is -10.5% (inactive).

Regarding `COc1ccccc1-n1c(SCC(=O)Nc2ccccc2F)nc2[nH]ncc2c1=O`, the AC50 was 15.8 µM (active). As to `Cc1ccc(CCN2CC(C(=O)NCCCN(C)Cc3ccccc3)CC2=O)cc1` (centres undefined), the “activity, negative = inhibition” value was -27.8% (inactive).

On to `Fc1ccc(Nc2ccnc(-c3ccccc3C(F)(F)F)n2)cc1`, for which the activity, negative = inhibition is -26.8% [at 2.29 µM] (inactive).

Turning to `Cc1cc(NC(=O)C2C3C(=O)N(Cc4ccc(Cl)cc4)C(C(=O)NC(C)(C)C)C34C=CC2(C)O4)no1` (centres undefined), the “activity, negative = inhibition” value was -51.8% (inactive). As to `O=c1onc2n1-c1cc(Br)ccc1OC2`, the “activity, negative = inhibition” value is -8.5% (inactive). For `Cc1ccccc1-c1cc(NCCN2CCOCC2)ncn1`, the activity, negative = inhibition is 18.6% [at 2.29 µM] (inactive). For `Cn1sc(NC(=O)c2ccccc2)nc1=O`, the AC50 is 14.1 µM (active). In the case of `COc1ccc2c(C)cc(N3CCOCC3)nc2c1`, the “activity, negative = inhibition” value is 11.4% (inactive). Turning to `O=C(c1c(O)c2ccc(Cl)cc2[nH]c1=O)C1CC1`, the “activity, negative = inhibition” value is -5.08% (inactive). Still for that read-out and setting: for `COc1ccc(N2CCN(C(=N)/C(C(C)=O)=C(\C)O)CC2)cc1` the value was -13.8% (inactive). Same read-out and setting: then `CCCC/C=C/C(NC(=O)c1ccc(-c2ccccc2)cc1)c1ccccc1` (centres undefined), with 14.5% (inactive). For the compound `Cc1cc(C)c2nc(-c3ccccn3)cc(C(=O)Nc3ccc(S(=O)(=O)Nc4cc(C)on4)cc3)c2c1`, the AC50 was 7.08 µM (active).

Consider `N#Cc1cccc(-c2nc(NCc3cccs3)c3ccccc3n2)c1`, for which the activity, negative = inhibition was -13.5% [at 2.29 µM] (inactive). With `Cc1ccc(-n2ncc(N(C)C)c(Cl)c2=O)cc1`, the “activity, negative = inhibition” value is -24.9% (inactive).

For `O=C1CCCc2ccccc2N1Cc1ccccc1Cl`, the AC50 is 10 µM (active).
